# From PMC7862700, “An all-to-all approach to the identification of sequence-specific readers for epigenetic DNA modifications on cytosine”
# Tests used:
# Test in all cases: DAPPL (digital affinity profiling via proximity ligation, sequencing); 10 mM Tris-HCl pH 7.5, 50 mM NaCl, 1 mM DTT, 4% glycerol, room temperature, 30 min; GST-TFs on glutathione beads, 16-mer random dsDNA library, 0.1% formaldehyde crosslink after washing; high values mean tight binding
# [1] = biological target: T1, FLI1 (Homo sapiens, UniProt Q01543 1-452); details: protein: recombinant; tags: N-terminal GST; dsDNA, one strand shown
# T1 sequence: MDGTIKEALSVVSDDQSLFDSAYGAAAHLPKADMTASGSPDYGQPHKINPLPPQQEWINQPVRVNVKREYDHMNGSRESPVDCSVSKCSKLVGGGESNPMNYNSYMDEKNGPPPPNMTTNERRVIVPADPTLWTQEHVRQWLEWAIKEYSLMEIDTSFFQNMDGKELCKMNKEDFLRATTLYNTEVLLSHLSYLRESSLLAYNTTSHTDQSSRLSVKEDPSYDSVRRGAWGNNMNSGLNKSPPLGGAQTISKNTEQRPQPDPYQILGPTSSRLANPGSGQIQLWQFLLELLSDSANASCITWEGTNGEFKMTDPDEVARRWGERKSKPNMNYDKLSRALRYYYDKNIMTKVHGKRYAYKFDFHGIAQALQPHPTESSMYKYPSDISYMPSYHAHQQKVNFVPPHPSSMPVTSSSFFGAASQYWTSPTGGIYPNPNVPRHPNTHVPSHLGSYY
# In short: (§1)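 A tag-only sample was pooled with DNA-barcoded human transcription factors that had been expressed in yeast as GST fusions and captured on glutathione beads. The pools were incubated for 30 min at room temperature with 200 nmole of a random double-stranded 16-mer DNA library in Tris/NaCl/DTT/glycerol buffer, then washed, crosslinked with 0.1% formaldehyde, proximity-ligated (BsaI/T4 ligase, 1 h, 37 °C), PCR-amplified and sequenced on an Illumina NextSeq500. Binding signal is each hexamer's read frequency for a factor divided by its frequency for the tag-only sample.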
# [2] = biological target: T2, ELK1 (Homo sapiens, UniProt P19419 1-428); details: protein: recombinant; tags: N-terminal GST; dsDNA, one strand shown
# T2 sequence: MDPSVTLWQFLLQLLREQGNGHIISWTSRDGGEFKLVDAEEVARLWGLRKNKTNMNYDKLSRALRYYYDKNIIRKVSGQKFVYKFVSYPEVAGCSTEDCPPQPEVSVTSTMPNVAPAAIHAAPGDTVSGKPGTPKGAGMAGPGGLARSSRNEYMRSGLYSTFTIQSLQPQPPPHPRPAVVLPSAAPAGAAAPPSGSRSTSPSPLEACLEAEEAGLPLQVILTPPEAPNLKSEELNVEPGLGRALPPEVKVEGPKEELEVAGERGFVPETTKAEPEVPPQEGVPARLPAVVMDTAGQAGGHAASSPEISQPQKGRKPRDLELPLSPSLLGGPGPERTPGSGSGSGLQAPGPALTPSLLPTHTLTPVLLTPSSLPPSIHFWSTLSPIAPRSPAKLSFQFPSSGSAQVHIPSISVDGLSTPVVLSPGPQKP
# In short: as §1
# [3] = biological target: T3, GABPA (Homo sapiens, UniProt Q06546 1-454); details: protein: recombinant; tags: N-terminal GST; dsDNA, one strand shown
# T3 sequence: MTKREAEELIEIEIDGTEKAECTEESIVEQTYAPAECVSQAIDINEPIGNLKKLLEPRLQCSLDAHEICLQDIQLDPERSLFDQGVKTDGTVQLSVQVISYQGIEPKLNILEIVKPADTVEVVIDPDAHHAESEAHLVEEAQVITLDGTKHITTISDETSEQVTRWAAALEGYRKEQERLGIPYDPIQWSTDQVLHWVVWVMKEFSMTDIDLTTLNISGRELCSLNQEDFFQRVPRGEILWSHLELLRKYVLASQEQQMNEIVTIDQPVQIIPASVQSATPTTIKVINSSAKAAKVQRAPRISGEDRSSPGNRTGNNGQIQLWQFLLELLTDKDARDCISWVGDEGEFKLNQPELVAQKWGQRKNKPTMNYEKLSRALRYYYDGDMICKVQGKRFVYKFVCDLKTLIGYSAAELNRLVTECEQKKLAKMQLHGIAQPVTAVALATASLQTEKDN
# In short: as §1
# [4] = biological target: T4, ERG (Homo sapiens, UniProt P11308 1-479); details: protein: recombinant; tags: N-terminal GST; dsDNA, one strand shown
# T4 sequence: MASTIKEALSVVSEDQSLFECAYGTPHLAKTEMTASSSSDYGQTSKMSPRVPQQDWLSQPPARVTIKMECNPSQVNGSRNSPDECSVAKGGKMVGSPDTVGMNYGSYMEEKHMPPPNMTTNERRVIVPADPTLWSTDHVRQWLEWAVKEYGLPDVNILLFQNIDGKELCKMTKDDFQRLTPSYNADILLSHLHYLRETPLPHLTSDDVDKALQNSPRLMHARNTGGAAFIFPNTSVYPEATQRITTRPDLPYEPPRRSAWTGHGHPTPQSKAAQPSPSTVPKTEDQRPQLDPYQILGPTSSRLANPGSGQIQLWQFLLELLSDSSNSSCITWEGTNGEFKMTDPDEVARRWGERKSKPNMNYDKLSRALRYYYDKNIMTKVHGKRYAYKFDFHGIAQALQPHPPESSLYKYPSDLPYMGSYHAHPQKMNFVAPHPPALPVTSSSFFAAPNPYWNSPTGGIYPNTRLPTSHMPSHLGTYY
# In short: as §1
# [5] = biological target: ELF1 (Homo sapiens, UniProt P32519 1-619); details: protein: recombinant; tags: N-terminal GST; dsDNA, one strand shown
# In short: as §1
# [6] = biological target: T5, EHF (Homo sapiens, UniProt Q9NZC4 1-300); details: protein: recombinant; tags: N-terminal GST; dsDNA, one strand shown
# T5 sequence: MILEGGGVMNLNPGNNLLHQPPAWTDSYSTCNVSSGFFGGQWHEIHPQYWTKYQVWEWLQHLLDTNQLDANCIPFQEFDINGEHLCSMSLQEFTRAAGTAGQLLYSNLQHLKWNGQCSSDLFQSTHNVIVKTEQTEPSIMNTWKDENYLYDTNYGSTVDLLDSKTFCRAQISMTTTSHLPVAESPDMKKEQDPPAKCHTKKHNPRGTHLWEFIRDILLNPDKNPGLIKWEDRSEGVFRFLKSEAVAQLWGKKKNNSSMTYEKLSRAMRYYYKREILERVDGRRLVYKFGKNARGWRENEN
# In short: as §1
# [7] = biological target: SPIB (Homo sapiens, UniProt Q01892 1-262); details: protein: recombinant; tags: N-terminal GST; dsDNA, one strand shown
# In short: as §1
# [8] = biological target: T6, ELK3 (Homo sapiens, UniProt P41970 1-407); details: protein: recombinant; tags: N-terminal GST; dsDNA, one strand shown
# T6 sequence: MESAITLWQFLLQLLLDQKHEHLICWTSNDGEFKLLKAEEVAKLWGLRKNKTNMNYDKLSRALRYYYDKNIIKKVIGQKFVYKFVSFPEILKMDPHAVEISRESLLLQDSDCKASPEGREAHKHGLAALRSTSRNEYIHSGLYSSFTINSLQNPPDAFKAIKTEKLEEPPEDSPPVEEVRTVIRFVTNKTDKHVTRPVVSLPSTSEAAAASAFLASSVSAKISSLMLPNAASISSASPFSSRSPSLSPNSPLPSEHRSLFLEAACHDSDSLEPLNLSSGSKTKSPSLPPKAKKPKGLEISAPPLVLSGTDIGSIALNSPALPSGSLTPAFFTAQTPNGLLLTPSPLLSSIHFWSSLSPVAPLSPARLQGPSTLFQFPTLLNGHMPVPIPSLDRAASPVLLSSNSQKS
# In short: as §1
# [9] = biological target: T7, FEV (Homo sapiens, UniProt Q99581 1-238); details: protein: recombinant; tags: N-terminal GST; dsDNA, one strand shown
# T7 sequence: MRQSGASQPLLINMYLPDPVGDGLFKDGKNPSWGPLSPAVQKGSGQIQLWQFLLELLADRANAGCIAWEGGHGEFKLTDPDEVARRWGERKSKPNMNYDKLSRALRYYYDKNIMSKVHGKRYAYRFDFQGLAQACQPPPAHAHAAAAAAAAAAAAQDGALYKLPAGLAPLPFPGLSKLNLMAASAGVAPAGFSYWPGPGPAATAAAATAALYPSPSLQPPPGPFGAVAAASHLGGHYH
# In short: as §1
# [10] = biological target: ETV5 (Homo sapiens, UniProt P41161 1-510); details: protein: recombinant; tags: N-terminal GST; dsDNA, one strand shown
# In short: as §1
# [11] = biological target: HSF1 (Homo sapiens, UniProt Q00613 1-529); details: protein: recombinant; tags: N-terminal GST; chain copies: 3; dsDNA, one strand shown
# In short: as §1
# [12] = biological target: T8, SPIC (Homo sapiens, UniProt Q8N5J4 1-248); details: protein: recombinant; tags: N-terminal GST; dsDNA, one strand shown
# T8 sequence: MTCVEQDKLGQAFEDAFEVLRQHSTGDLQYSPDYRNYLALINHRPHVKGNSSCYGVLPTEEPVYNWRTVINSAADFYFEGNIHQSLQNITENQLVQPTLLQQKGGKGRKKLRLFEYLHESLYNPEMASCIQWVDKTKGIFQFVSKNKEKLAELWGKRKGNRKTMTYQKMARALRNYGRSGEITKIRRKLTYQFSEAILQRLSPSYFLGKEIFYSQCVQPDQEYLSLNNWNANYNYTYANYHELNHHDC
# In short: as §1
# [13] = biological target: ELF4 (Homo sapiens, UniProt Q99607 1-663); details: protein: recombinant; tags: N-terminal GST; dsDNA, one strand shown
# In short: as §1
# [14] = biological target: T9, ELK4 (Homo sapiens, UniProt P28324-2 1-405); details: protein: recombinant; tags: N-terminal GST; dsDNA, one strand shown
# T9 sequence: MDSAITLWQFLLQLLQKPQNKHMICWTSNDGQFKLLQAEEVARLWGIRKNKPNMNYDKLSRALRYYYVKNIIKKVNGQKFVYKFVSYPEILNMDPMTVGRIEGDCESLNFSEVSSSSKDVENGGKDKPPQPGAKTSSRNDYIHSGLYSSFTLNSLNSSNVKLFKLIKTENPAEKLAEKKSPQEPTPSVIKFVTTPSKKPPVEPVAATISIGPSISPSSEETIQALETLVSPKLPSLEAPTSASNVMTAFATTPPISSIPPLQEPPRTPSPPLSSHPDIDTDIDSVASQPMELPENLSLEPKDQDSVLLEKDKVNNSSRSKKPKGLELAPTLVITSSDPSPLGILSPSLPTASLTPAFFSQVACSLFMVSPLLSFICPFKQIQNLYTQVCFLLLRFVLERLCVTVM
# In short: as §1
# [15] = biological target: T10, ETV2 (Homo sapiens, UniProt O00321 1-342); details: protein: recombinant; tags: N-terminal GST; dsDNA, one strand shown
# T10 sequence: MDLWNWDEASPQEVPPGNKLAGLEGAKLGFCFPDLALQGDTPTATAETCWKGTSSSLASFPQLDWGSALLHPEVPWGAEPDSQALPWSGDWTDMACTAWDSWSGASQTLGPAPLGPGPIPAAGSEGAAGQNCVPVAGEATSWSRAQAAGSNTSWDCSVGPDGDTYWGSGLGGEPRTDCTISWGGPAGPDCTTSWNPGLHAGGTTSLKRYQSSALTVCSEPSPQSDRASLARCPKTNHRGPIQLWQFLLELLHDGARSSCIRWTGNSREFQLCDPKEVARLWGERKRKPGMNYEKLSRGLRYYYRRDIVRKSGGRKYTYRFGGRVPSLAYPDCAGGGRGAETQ
# In short: as §1
# [16] = biological target: T11, ELF3 (Homo sapiens, UniProt P78545 1-371); details: protein: recombinant; tags: N-terminal GST; dsDNA, one strand shown
# T11 sequence: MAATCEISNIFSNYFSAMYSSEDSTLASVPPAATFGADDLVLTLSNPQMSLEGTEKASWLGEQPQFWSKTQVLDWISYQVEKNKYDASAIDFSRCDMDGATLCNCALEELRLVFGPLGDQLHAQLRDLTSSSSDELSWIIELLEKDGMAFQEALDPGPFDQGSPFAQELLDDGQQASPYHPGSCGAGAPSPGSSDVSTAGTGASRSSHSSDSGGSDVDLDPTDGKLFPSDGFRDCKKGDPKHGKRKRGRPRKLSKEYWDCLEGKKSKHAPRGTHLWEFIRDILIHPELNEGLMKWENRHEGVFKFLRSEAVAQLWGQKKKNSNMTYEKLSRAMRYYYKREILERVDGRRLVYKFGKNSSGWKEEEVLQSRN
# In short: as §1
# [17] = biological target: CRX (Homo sapiens, UniProt O43186 1-299); details: protein: recombinant; tags: N-terminal GST; dsDNA, one strand shown
# In short: as §1
# [18] = biological target: ETV1 (Homo sapiens, UniProt P50549 1-477); details: protein: recombinant; tags: N-terminal GST; dsDNA, one strand shown
# In short: as §1
# SPIB, sequence (Q01892 whole entry): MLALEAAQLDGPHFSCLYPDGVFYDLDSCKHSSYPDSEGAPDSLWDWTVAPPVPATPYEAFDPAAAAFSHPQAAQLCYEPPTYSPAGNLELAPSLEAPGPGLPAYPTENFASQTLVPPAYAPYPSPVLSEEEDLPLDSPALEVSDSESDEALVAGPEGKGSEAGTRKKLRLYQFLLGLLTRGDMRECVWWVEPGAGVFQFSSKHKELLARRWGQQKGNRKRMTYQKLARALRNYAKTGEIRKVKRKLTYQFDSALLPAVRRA
# ELF1, sequence (P32519 whole entry): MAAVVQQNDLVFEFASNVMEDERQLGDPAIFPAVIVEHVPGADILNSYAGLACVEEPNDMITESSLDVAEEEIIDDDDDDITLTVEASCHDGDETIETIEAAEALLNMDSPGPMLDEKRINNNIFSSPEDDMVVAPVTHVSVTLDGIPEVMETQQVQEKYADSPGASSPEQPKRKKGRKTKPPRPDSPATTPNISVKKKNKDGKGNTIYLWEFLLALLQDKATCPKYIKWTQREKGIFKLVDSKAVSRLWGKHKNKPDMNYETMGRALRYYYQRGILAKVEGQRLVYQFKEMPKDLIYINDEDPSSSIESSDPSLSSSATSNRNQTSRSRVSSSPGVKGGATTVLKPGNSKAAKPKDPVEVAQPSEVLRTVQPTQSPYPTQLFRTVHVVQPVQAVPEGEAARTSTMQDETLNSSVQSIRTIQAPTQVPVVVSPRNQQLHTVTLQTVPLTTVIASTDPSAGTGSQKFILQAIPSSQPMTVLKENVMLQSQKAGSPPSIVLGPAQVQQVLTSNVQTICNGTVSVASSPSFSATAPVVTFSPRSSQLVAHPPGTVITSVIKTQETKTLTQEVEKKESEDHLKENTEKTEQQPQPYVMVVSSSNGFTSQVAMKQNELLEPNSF
# CRX, sequence (O43186 whole entry): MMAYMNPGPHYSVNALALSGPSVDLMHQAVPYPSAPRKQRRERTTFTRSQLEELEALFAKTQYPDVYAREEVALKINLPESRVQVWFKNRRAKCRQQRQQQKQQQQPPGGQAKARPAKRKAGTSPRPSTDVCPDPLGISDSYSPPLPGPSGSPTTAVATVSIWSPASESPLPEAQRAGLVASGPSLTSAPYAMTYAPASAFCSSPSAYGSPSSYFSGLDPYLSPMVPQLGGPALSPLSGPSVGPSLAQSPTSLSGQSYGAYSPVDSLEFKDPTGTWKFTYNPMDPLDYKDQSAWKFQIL
# ELF4, sequence (Q99607 whole entry): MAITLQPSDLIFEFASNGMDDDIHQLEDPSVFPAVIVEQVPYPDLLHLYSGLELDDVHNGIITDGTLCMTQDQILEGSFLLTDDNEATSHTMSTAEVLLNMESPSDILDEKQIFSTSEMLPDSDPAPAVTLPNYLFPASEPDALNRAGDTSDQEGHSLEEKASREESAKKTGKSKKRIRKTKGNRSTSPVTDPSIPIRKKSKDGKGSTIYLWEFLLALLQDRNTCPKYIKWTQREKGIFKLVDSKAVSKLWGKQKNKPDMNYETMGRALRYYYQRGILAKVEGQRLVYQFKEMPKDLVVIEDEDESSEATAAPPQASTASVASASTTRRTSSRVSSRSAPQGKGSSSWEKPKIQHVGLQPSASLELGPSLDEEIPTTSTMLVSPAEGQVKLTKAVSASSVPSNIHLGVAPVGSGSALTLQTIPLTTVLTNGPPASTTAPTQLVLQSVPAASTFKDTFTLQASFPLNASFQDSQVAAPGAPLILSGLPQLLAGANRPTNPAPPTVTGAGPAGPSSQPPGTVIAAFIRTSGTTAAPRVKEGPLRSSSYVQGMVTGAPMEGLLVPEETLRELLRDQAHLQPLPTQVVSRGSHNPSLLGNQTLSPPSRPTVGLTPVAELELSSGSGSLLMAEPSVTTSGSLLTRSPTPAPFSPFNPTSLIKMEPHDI
# ETV1, sequence (P50549 whole entry): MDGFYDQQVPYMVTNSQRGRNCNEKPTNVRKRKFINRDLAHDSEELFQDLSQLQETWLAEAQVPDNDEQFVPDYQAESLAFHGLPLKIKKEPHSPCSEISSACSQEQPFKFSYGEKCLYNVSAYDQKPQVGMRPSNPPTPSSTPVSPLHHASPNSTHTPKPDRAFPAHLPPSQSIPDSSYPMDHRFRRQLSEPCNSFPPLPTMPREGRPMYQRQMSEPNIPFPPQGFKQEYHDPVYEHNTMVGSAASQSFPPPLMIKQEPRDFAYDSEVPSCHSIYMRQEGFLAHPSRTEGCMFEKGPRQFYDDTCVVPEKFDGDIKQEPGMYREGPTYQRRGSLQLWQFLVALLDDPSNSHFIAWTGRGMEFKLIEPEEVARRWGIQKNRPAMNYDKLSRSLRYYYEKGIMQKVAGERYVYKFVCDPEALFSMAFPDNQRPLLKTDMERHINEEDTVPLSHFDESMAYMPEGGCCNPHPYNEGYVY
# ETV5, sequence (P41161 whole entry): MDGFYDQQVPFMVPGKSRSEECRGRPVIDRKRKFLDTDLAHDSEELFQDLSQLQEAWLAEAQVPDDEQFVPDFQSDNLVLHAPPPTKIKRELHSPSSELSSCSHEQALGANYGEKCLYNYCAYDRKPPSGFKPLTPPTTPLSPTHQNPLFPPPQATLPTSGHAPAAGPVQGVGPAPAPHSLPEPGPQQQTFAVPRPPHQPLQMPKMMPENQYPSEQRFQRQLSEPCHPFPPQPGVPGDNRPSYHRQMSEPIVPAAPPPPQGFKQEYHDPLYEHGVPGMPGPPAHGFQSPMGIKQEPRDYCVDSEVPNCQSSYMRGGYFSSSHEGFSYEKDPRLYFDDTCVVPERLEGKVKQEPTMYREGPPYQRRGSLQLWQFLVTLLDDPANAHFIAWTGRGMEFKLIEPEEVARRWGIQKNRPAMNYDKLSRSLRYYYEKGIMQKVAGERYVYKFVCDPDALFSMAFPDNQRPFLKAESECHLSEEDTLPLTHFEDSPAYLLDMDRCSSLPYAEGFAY
# HSF1, sequence (Q00613 whole entry): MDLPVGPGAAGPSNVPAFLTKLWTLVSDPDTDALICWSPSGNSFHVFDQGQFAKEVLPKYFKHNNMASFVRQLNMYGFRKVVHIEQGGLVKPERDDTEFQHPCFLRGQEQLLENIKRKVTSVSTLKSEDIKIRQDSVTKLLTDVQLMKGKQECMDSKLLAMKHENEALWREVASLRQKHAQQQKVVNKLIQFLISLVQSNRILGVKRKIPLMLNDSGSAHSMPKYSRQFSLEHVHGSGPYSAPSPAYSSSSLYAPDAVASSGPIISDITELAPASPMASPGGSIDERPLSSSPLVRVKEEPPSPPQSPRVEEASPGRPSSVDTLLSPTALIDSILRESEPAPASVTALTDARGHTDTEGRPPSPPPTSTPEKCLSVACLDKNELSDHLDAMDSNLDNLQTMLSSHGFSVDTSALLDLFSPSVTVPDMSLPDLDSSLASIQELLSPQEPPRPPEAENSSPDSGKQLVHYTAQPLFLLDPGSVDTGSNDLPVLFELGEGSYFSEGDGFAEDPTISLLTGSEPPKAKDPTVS
sequence,measurement,setting,value
TATCAG,binding signal,[1],"1.15 fold enrichment (6-mer frequency, TF over GST control)"
same,binding signal,[2],"1.21 fold enrichment (6-mer frequency, TF over GST control)"
same,binding signal,[3],"1.14 fold enrichment (6-mer frequency, TF over GST control)"
same,binding signal,[4],"1.09 fold enrichment (6-mer frequency, TF over GST control)"
same,binding signal,[5],"1.15 fold enrichment (6-mer frequency, TF over GST control)"
same,binding signal,[6],"1.13 fold enrichment (6-mer frequency, TF over GST control)"
same,binding signal,[7],"1.2 fold enrichment (6-mer frequency, TF over GST control)"
same,binding signal,[8],"1.15 fold enrichment (6-mer frequency, TF over GST control)"
same,binding signal,[9],"1.07 fold enrichment (6-mer frequency, TF over GST control)"
same,binding signal,[10],"1.14 fold enrichment (6-mer frequency, TF over GST control)"
same,binding signal,[11],"1.11 fold enrichment (6-mer frequency, TF over GST control)"
same,binding signal,[12],"1.03 fold enrichment (6-mer frequency, TF over GST control)"
same,binding signal,[13],"1.18 fold enrichment (6-mer frequency, TF over GST control)"
same,binding signal,[14],"1.35 fold enrichment (6-mer frequency, TF over GST control)"
same,binding signal,[15],"1.01 fold enrichment (6-mer frequency, TF over GST control)"
same,binding signal,[16],"1.09 fold enrichment (6-mer frequency, TF over GST control)"
same,binding signal,[17],"1.47 fold enrichment (6-mer frequency, TF over GST control)"
same,binding signal,[18],"1.14 fold enrichment (6-mer frequency, TF over GST control)"
